In PubChem BioAssay (NCI):
The panel holds about 79,000 compounds, 15% with a hit somewhere; the sample as a whole holds those more often. Active and inactive are the calls of the source. Cut-off read from the data, not from the text of the source: active = growth inhibition above about 70%; inactive = the rest.

Legend:
[1] = NCI Yeast Anticancer Drug Screen. Data for the wt1 strain (AID 149);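 note: 0% = growth of vehicle-treated wt1 cultures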; details: S. cerevisiae wt1 strain (SPY 50644) growth inhibition, hits give high values
In short: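 Vehicle-normalised growth inhibition; strain wt1; compound exposure.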

[2] = NCI Yeast Anticancer Drug Screen. Data for the rad50EPP+ strain (AID 151);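 note: 0% = growth of vehicle-treated control cultures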; details: S. cerevisiae rad50 mutant strain, hits give high values
In short: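 One strain with a rad50 alteration (rad50EPP+) was compound-treated, its growth then compared to that of vehicle controls.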

[3] = NCI Yeast Anticancer Drug Screen. Data for the mgt1 strain (AID 153); details: S. cerevisiae mgt1 mutant growth inhibition, hits give high values
In short: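 After exposure of the mgt1 yeast mutant to compound, growth was measured and reported as inhibition compared with vehicle controls.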

[4] = NCI Yeast Anticancer Drug Screen. Data for the rad50 strain (AID 155);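 note: 0% = growth of vehicle-only cultures of the same strain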; details: S. cerevisiae rad50 strain growth inhibition, hits give high values
In short: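 A DNA repair-deficient yeast mutant serves as the test organism; compound-induced growth inhibition is calculated against vehicle-treated cells.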

[5] = NCI Yeast Anticancer Drug Screen. Data for the mec2-1 strain (AID 157); details: S. cerevisiae mec2-1 strain, hits give high values
In short: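 Test agents were screened against the mec2-1 yeast strain, with defined DNA repair or cell cycle alteration. Growth was scored as inhibition against vehicle-only controls.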

[6] = NCI Yeast Anticancer Drug Screen. Data for the rad14 strain (AID 159);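 note: 0% = growth of vehicle-treated control cultures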; details: S. cerevisiae rad14 strain growth inhibition, hits give high values
In short: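 Vehicle-treated cultures served as the baseline for growth inhibition of a DNA repair-mutant yeast strain exposed to each compound.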

[7] = NCI Yeast Anticancer Drug Screen. Data for the sgs1 mgt1 strain (AID 161);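 note: 0% = growth of cultures given vehicle only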; details: S. cerevisiae sgs1 mgt1 strain, hits give high values
In short: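 Mutant yeast exposed to compound; growth scored against vehicle-only wells.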

[8] = NCI Yeast Anticancer Drug Screen. Data for the CLN2oe strain (AID 163);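 note: 0% = growth of vehicle-only control cultures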; details: S. cerevisiae CLN2oe strain, hits give high values
In short: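 Here, growth inhibition in a cell-cycle-altered yeast strain after compound exposure was quantified against vehicle control growth.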

[9] = NCI Yeast Anticancer Drug Screen. Data for the cln2 rad14 strain (AID 165);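 note: 0% = growth equal to vehicle treated cultures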; details: S. cerevisiae cln2 rad14 strain, hits give high values
In short: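 Growth of compound-exposed yeast (cln2 rad14 genotype) measured and expressed as inhibition relative to vehicle.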

[10] = NCI Yeast Anticancer Drug Screen. Data for the bub3 strain (AID 167); details: S. cerevisiae bub3 mutant strain, hits give high values
In short: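 Inhibition values come from growth of compound-treated mutant yeast normalised to vehicle-treated controls.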

[11] = NCI Yeast Anticancer Drug Screen. Data for the wt2 strain (AID 169);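 note: 0% = growth of vehicle-treated yeast cultures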; details: S. cerevisiae wt2 strain growth inhibition, hits give high values
In short: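 Genetically defined yeast strains from a DNA-repair/cell-cycle panel were used. Compound-exposed yeast growth was measured, and the inhibition was calculated relative to vehicle treatment.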

[12] = NCI Yeast Anticancer Drug Screen. Data for the mlh1 strain (AID 171);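 note: 0% = growth of vehicle-treated control cultures of the same strain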; details: S. cerevisiae mlh1 strain growth inhibition, hits give high values
In short: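 Here the genetically defined yeast mutant is grown with each compound, and the extent to which its growth falls below that of vehicle-exposed cells is reported.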

[13] = NCI Yeast Anticancer Drug Screen. Data for the sgs1 strain (AID 173);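 note: 0% = growth of vehicle-only control cultures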; details: S. cerevisiae sgs1 mutant, hits give high values
In short: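 Relative growth inhibition, referenced to vehicle, was determined in a yeast strain with a defined alteration affecting DNA damage repair or cell cycle control after compound exposure.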

[14] = NCI Yeast Anticancer Drug Screen. Data for the mlh1 rad18 strain (AID 175); details: S. cerevisiae mlh1 rad18 strain growth inhibition, hits give high values
In short: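 In this whole-cell yeast screen, a strain with altered DNA damage repair is challenged with compound, and its growth is measured against matched vehicle-treated controls.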

[15] = NCI Yeast Anticancer Drug Screen. Data for the rad18 strain (AID 177); details: S. cerevisiae rad18 mutant growth inhibition, hits give high values
In short: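 Screen uses a yeast strain with a defined lesion in DNA damage repair; compound effect is read as loss of growth compared to untreated vehicle cultures.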

[16] = at 5.0 µM (retest, dose inferred, filed as 0.5)
[17] = at 50.0 µM (retest, dose inferred, filed as 5.0)

Measured: growth inhibition

O=C1Nc2ccc(Br)cc2C1=Nc1ccc(Cl)cc1
inactive: [1]; at 1.2 µM -8% | [1]; at 3.7 µM -15% | [1]; at 11.0 µM 14% | [1]; at 33.0 µM 42% | [2]; at 1.2 µM -45% | [2]; at 3.7 µM -10% | [2]; at 11.0 µM -8% | [2]; at 33.0 µM 8% | [2]; at 100.0 µM 41% | [3]; at 1.2 µM -52% | [3]; at 3.7 µM -55% | [3]; at 11.0 µM -21% | [3]; at 33.0 µM 20% | [3]; at 100.0 µM 50% | [4]; at 1.2 µM -29% | [4]; at 3.7 µM -20% | [4]; at 11.0 µM 12% | [4]; at 33.0 µM 42% | [4]; at 50.0 µM 57.4% | [4]; at 100.0 µM 64% | [5]; at 1.2 µM -68% | [5]; at 3.7 µM -75% | [5]; at 11.0 µM -64% | [5]; at 33.0 µM -1% | [5]; at 50.0 µM 54.5% | [5]; at 100.0 µM 57% | [6]; at 1.2 µM -52% | [6]; at 3.7 µM -62% | [6]; at 11.0 µM -46% | [6]; at 33.0 µM -8% | [6]; at 100.0 µM 34% | [7]; [16] 8% | [7]; at 50.0 µM 53.4% | [8]; at 1.2 µM 2% | [8]; at 3.7 µM 1% | [8]; at 11.0 µM 20% | [8]; at 33.0 µM 24% | [8]; at 100.0 µM 52% | [9]; [16] 36% | [9]; [17] 54% | [9]; at 50.0 µM 34% | [10]; at 1.2 µM -38% | [10]; at 3.7 µM -26% | [10]; [16] 28% | [10]; at 11.0 µM -11% | [10]; at 33.0 µM 29% | [11]; at 1.2 µM -20% | [11]; at 3.7 µM -12% | [11]; at 11.0 µM -10% | [11]; at 33.0 µM 14% | [11]; at 100.0 µM 47% | [12]; at 1.2 µM -16% | [12]; at 3.7 µM -24% | [12]; at 11.0 µM -3% | [12]; at 33.0 µM 8% | [12]; at 100.0 µM 46% | [13]; at 1.2 µM -25% | [13]; at 3.7 µM -27% | [13]; at 11.0 µM 3% | [13]; at 33.0 µM 33% | [13]; at 100.0 µM 54% | [14]; [16] 67% | [14]; at 50.0 µM 58.5% | [15]; at 1.2 µM -24% | [15]; at 3.7 µM -13% | [15]; at 11.0 µM 2% | [15]; at 33.0 µM 32% | [15]; at 100.0 µM 60%
active: [1]; at 100.0 µM 71% | [4]; [16] 70% | [4]; [17] 100% | [5]; [16] 77% | [5]; [17] 100% | [7]; [17] 71% | [10]; [17] 86% | [10]; at 50.0 µM 83.4% | [10]; at 100.0 µM 81% | [14]; [17] 100%

CC1CCN(CCC(=O)c2ccc([N+](=O)[O-])cc2)CC1
active: [10]; at 50.0 µM 89.6%
inactive: [1]; at 1.2 µM -1% | [1]; at 3.7 µM -1% | [1]; at 11.0 µM 1% | [1]; at 33.0 µM 0% | [1]; at 100.0 µM 7% | [2]; at 1.2 µM 1% | [2]; at 3.7 µM 1% | [2]; at 11.0 µM 3% | [2]; at 33.0 µM 15% | [2]; at 100.0 µM 19% | [3]; at 1.2 µM -4% | [3]; at 3.7 µM 3% | [3]; at 11.0 µM 6% | [3]; at 33.0 µM 21% | [3]; at 100.0 µM 38% | [4]; at 1.2 µM 9% | [4]; at 3.7 µM 13% | [4]; [16] 6% | [4]; at 11.0 µM 15% | [4]; at 33.0 µM 37% | [4]; [17] 31% | [4]; at 50.0 µM 63.5% | [4]; at 100.0 µM 48% | [5]; at 1.2 µM -1% | [5]; at 3.7 µM 2% | [5]; [16] 4% | [5]; at 11.0 µM 1% | [5]; at 33.0 µM 0% | [5]; [17] 69% | [5]; at 50.0 µM 14.5% | [5]; at 100.0 µM 14% | [6]; at 1.2 µM 14% | [6]; at 3.7 µM 25% | [6]; at 11.0 µM 34% | [6]; at 33.0 µM 36% | [6]; at 100.0 µM 45% | [7]; [16] 7% | [7]; [17] 68% | [7]; at 50.0 µM 68.5% | [8]; at 1.2 µM 2% | [8]; at 3.7 µM 5% | [8]; at 11.0 µM 15% | [8]; at 33.0 µM 30% | [8]; at 100.0 µM 40% | [9]; [16] 8% | [9]; [17] 34% | [9]; at 50.0 µM 31.2% | [10]; at 1.2 µM -2% | [10]; at 3.7 µM 2% | [10]; [16] 7% | [10]; at 11.0 µM 6% | [10]; at 33.0 µM 18% | [10]; [17] 65% | [10]; at 100.0 µM 31% | [11]; at 1.2 µM -6% | [11]; at 3.7 µM -2% | [11]; at 11.0 µM 3% | [11]; at 33.0 µM 1% | [11]; at 100.0 µM 16% | [12]; at 1.2 µM 1% | [12]; at 3.7 µM 7% | [12]; at 11.0 µM 9% | [12]; at 33.0 µM 30% | [12]; at 100.0 µM 39% | [13]; at 1.2 µM 2% | [13]; at 3.7 µM 16% | [13]; at 11.0 µM 25% | [13]; at 33.0 µM 46% | [13]; at 100.0 µM 54% | [14]; [16] 7% | [14]; [17] 62% | [14]; at 50.0 µM 40.4% | [15]; at 1.2 µM 6% | [15]; at 3.7 µM 16% | [15]; at 11.0 µM 23% | [15]; at 33.0 µM 20% | [15]; at 100.0 µM 31%
